High-throughput results deposited in PubChem by several laboratories.
TNF necrop inh = TNF-alpha cell death inhibition in Jurkat FADD-/- cells | Jurkat FADD-/- TNF necroptosis rescue, ATP luminescence, 24 h; 0 = TNF only, 100 = no-TNF cells | activation (protection from cell death), % at 10 µM | 220,000 tested, 0.068% active;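 active = activation, meaning protection from cell death, of at least 50% relative to plate controls; inactive = activation below 50%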;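 also: necroptosis triggered by 40 ng/mL TNF-alpha added together with compound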
Mcl1 Bid PPI = Mcl-1/Bid interaction inhibition | Q07820 | TR-FRET Mcl-1/Bid-Dy647 peptide binding, 1536-well | 220,000 tested, 0.97% active | inhibition, % at 21.7 µM;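 active = compounds that cut the binding signal by more than half at the single screening dose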;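 also: His-tagged Mcl-1 with europium anti-His antibody binding Bid BH3 peptide; 0% = Mcl-1 plus peptide wells and 100% = peptide-only wells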
Target sequence (Q07820 whole entry, looked up): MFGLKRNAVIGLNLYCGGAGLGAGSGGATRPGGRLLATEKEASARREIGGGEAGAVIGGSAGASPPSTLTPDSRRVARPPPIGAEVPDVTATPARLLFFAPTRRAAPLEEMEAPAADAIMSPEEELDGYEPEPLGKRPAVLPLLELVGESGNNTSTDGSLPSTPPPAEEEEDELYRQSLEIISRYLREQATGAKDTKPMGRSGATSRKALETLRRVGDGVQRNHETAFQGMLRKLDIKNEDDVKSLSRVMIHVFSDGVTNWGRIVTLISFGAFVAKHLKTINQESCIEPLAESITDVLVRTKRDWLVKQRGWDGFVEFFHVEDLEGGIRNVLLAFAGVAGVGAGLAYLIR
m-calpain inh = calpain II (pig) inhibition | purified calpain II, fluorogenic peptide substrate, 30 min | inhibition, % at 16 µM | 220,000 tested, 0.37% active;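 active = inhibition above about 50%, limit read from the data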
Mcl1-Noxa inh = disrupts binding of human Mcl-1 to Noxa peptide. TR-FRET Mcl-1/Noxa peptide binding, 2 h. inhibition, % at 21.7 µM. 220,000 tested, 1.5% active. AID 1022;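 active = compounds that cut the protein-peptide binding signal by more than 50% relative to plate controls in a single-dose test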;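 also: His-tagged Mcl-1 with rhodamine Noxa BH3 peptide and terbium anti-His antibody; 0% = Mcl-1 plus Noxa peptide wells and 100% = peptide-only wells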
Bim-Mcl-1 = human Bim-Mcl-1 interaction inhibition | Q07820 | Bead-based flow cytometry, Bim peptide-Mcl-1 binding | inhibition, % at 10 µM | 190,000 tested, 0.1% active | AID 1009; in the data active = inhibition above about 40%;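 also: 0% = no compound tracer wells and 100% = peptide blocker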
zVAD death inh = L929 zVAD cell death inhibition; AID 1377; viability rescue, % at 10 µM; L929 zVAD necroptosis rescue, ATP luminescence, 24 h; with zVAD 60 µM; 220,000 tested, 0.38% active;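 active = activation, scaled between plate controls, above about 75%, limit read from the data; inactive = activation under that limit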;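 also: 0% = zVAD with DMSO and 100% = DMSO alone without zVAD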
The depositor's hits bear a star; / = no result given. Compounds with a hit are over-represented: about 2.8% of the library has one in this group of screens.

SMILES	TNF necrop inh	Mcl1 Bid PPI	m-calpain inh	Mcl1-Noxa inh	Bim-Mcl-1	zVAD death inh
CC(=O)Nc1ccc(S(=O)(=O)Nc2nc3ccccc3nc2Nc2ccc(N)cc2)cc1	-1	-145	-29	58*	/	0
COC(=O)c1cc(CSc2nnc(NC3CCCCC3)s2)oc1C	-4	-5	12	9	-9	0
C#CCOCCOCCOCCNc1nc(N2CCN(C(=O)[C@H](CCC(=O)O)n3cc(C(N)CC(C)C)nn3)CC2)nc(N2CCN(C(=O)[C@H](CCC(=O)O)n3cc(C(N)CC(C)C)nn3)CC2)n1 (some centres undefined)	0	67*	20	36	-2	0
CCN(CC)S(=O)(=O)c1ccc(C)c(NC(=S)NNC(=O)C2CC2)c1	1	-38	76*	14	-12	1
CC1CCN(C(=O)c2cc(N3C(=O)C4C5CCC(C5)C4C3=O)ccc2Cl)CC1 (centres undefined)	2	-14	-17	17	-2	2
Cc1ccccc1OCC(=O)N/N=C/c1ccccn1	2	-14	10	-1	64*	4
NS(=O)(=O)c1ccc(-c2ccc(/C=N/NC(=O)c3ccc([N+](=O)[O-])cc3)o2)cc1	-4	1	0	27	/	1
CN(C)C(=O)/C(C#N)=C\c1cc(Br)c(Sc2ccc(Cl)cc2)o1	-1	100*	-55	9	-3	1
COC(=O)c1cc(N2C(=O)C3C(C2=O)C2(C)C=CC3(C)O2)ccc1Cl (centres undefined)	0	-1	-20	69*	6	1
COc1ccc(-c2cc3nc4ccccc4n3c(N)c2C#N)cc1	-9	72*	-135	81*	/	2
Cc1cc(O)c(C(C)C)cc1N=C1CSC(=O)N1	1	-12	3	23	-2	3
Cc1ccc(S(=O)(=O)Nc2ccc(O)c(Sc3ncn[nH]3)c2)cc1	1	-29	-14	23	-1	1
COc1ccc(C2(C(=O)NCCCN3CCOCC3)CCOCC2)cc1	1	-24	-11	3	4	2
Cc1cc(C)cc(-n2nnnc2SCC(=O)Nc2cccc(NC(=O)c3ccco3)c2)c1	-2	-6	-22	16	0	4
Fc1ccccc1-c1nc(NCc2ccccc2)c2ccccc2n1	1	1	6	-6	/	0
COc1ccc(Cc2nnc(NC(=O)Cc3cccs3)s2)cc1OC	1	76*	-35	96*	0	6
COc1cc(CC(=O)N(c2ccccc2)c2nc(C)cs2)cc(OC)c1OC	1	-18	11	11	-1	0
COC(=O)c1[nH]c2ccccc2c1NC(=O)c1ccccc1[N+](=O)[O-]	3	-4	6	-3	93*	2
CC1=C(C#N)C(=O)NC(=O)/C1=C\c1ccc(-c2cc(C)c(C)cc2[N+](=O)[O-])o1	-1	92*	35	100*	1	0
Cn1c(=O)[nH]c(=O)c2c1nc(SCC(O)CO)n2Cc1ccccc1Cl (centres undefined)	-1	1	-31	14	14	0
Cc1ccc(CNC(=O)c2ccc3c(=O)n(CC4CCCO4)c(=S)[nH]c3c2)cc1 (centres undefined)	-2	-80	81*	0	-1	0
O=C(Nc1ccc2c(c1)OCO2)c1c(F)c(F)c(F)c(F)c1F	1	3	52*	7	0	0
Nc1nc2c(c(=O)[nH]1)C(c1cccc3ccccc13)C1=C(N2)c2ccccc2C1=O (centres undefined)	3	14	-69	94*	4	2
N#C/C(=C/c1ccccc1)c1nn(CCO)c(N)c1C#N	-2	-1	-32	38	0	3
CCOC(=O)C1=C(CP(=O)(c2ccccc2)c2ccccc2)NC(=O)NC1c1ccc(OC)cc1 (centres undefined)	1	-3	-27	4	74*	1
SMILES	TNF necrop inh	Mcl1 Bid PPI	m-calpain inh	Mcl1-Noxa inh	Bim-Mcl-1	zVAD death inh
Cc1ccccc1-c1ccc(Nc2ccc(N3CCOCC3)cc2)nn1	-1	12	-44	69*	1	7
c1ccc(C(c2ccccn2)c2ccccn2)cc1	-1	-32	-1	3	-2	0
CC(=O)NC1C(=O)N=C(SC(C)C(=O)Nc2cccc(Cl)c2)NC1=O (centres undefined)	-1	-26	-30	19	0	2
OC(CNCc1ccccc1)Cn1ccc2ccccc21 (centres undefined)	7	-5	-20	19	-3	0
CC1=NOC(=O)/C1=C\c1ccc(-c2cc(Cl)ccc2Cl)o1	-8	41	7	53*	-3	-1
CC(=O)NC1=NN(C(C)=O)C(C)(CS(=O)(=O)c2ccc3ccccc3c2)S1 (centres undefined)	1	-10	-16	15	-3	0
O=C(NCC1CC1)c1ccc(Nc2nc3ccc(Br)cc3[nH]2)cc1	0	13	-7	52*	0	10
Cc1ccc(S(=O)(=O)/N=C2/C=C(Sc3ncn[nH]3)C(=O)c3ccccc32)cc1	0	65*	-18	98*	-7	2
CC(C)CC1NC(=O)N(CC(=O)NC2CCCc3ccccc32)C1=O (centres undefined)	-1	-47	-1	24	-1	1
O=C1OC(c2ccccc2)=C/C1=C/N1CCCCC1	0	86*	20	14	0	0
CC1(c2ccccc2)NC(=O)N(CC(=O)Nc2ccc3c(c2)OCO3)C1=O (centres undefined)	-1	-9	-6	14	-1	0
CCOC(=O)C1=C(CP(=O)(c2ccccc2)c2ccccc2)NC(=O)NC1c1ccc(Cl)cc1 (centres undefined)	1	7	4	-3	-3	-1
CCOc1ccc(-c2csc3ncn(-c4ccc(OC)cc4)c(=O)c23)cc1	-8	84*	2	5	-1	-2
CC(C)(C)CC(=O)O/N=C(\N)c1ccccn1	1	85*	22	-6	-6	1
CCOC(=O)c1cnn(-c2nc(-c3cccc(F)c3)cs2)c1C(F)(F)F	0	0	-5	-14	-1	0
CCn1c(C)nc2cc(S(=O)(=O)C(F)(F)C(F)C(F)(F)F)ccc21 (centres undefined)	-2	-26	90*	10	-1	0
O=C(c1ccc(COc2ccc(Cl)cc2)cc1)N1CCCCC1	1	-3	58*	23	0	18
COc1ccc(/C=C2/SC(=O)N(CCC(=O)Nc3ccc(C)cc3)C2=O)cc1OC	0	2	-184	3	0	0
Cc1ccc(NC(=S)N(Cc2cccc(Br)c2)CC2CCC(C(=O)O)CC2)cc1 (centres undefined)	-1	-44	-1	13	-3	1
COc1cccc(-n2c(SCC(=O)OC(C)C)nnc2-c2cccnc2)c1	0	-6	52*	0	-1	0
O=[N+]([O-])c1cccc(/C=C/c2nc(C=Nc3ccc4ccccc4c3)c(O)o2)c1	0	66*	23	81*	2	0
Nc1cccc2nsnc12	-2	-75	-15	7	/	0
